Test results from PMC4336329 (PLoS ONE, 2015).
Among all 310,000 compounds or so, about 2,200 (0.71%) showed an effect of 50% or more. The effect is printed as a negative number. Only a selection was taken, and strong results are over-represented in it overall.

Biological target: human ether-à-go-go-related gene (hERG) potassium channel (human, UniProt Q12809)
Assay: primary screen, population patch clamp on CHO cells stably expressing hERG; higher = less effect of the substance

Chain of human ether-à-go-go-related gene (hERG) potassium channel (Q12809 whole entry, looked up): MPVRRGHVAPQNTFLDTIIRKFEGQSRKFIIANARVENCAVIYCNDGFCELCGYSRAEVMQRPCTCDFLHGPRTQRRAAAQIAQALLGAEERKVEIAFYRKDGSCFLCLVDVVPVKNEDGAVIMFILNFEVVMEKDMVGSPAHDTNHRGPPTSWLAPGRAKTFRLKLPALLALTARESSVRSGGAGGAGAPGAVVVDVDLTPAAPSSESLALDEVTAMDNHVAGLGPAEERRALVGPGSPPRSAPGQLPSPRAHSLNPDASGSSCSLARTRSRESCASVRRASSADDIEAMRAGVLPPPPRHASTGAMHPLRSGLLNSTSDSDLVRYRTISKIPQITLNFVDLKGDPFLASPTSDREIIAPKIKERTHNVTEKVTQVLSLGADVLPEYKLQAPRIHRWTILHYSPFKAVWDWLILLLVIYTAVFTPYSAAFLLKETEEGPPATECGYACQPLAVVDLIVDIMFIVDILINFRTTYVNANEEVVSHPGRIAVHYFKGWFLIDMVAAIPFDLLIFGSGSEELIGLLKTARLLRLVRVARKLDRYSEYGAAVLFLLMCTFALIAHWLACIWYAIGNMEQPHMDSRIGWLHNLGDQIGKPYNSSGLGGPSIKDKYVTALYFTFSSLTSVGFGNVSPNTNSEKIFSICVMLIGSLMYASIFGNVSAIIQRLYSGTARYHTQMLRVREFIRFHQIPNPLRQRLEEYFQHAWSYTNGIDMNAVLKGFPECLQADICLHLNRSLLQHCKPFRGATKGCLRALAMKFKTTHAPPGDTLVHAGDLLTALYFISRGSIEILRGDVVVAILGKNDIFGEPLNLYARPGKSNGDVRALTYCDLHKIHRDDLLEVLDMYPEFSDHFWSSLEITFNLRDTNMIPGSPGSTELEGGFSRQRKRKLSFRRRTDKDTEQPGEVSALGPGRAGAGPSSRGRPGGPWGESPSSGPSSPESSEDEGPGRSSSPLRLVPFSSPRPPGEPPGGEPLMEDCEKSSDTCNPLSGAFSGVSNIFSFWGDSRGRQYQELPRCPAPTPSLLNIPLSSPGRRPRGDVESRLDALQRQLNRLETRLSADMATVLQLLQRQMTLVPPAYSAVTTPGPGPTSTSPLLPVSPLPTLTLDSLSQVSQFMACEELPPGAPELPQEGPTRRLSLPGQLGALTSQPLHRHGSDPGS

SMILES	hERG current change (%, negative = inhibition) at 1uM [%]
OCC1(Cc2cccc(C(F)(F)F)c2)CCN(Cc2cc(F)cc(F)c2)CC1	4.2
O=C(Nc1ccccc1)N1CCn2c(nc3ccccc32)C1	-6.18
O=C(C1COc2ccccc2O1)N1CCN(c2ccc(F)cc2)CC1 (centres unmarked)	-9.29
O=C(O)CCn1c2c(c3ccccc31)CCCC2	19.5
COc1ccc(C(=O)Nc2ccccc2NC(=O)c2ccco2)cc1OC	-9.39
O=C(Nc1ccnn1C1CCN(Cc2ccc(C#CCCO)cc2)CC1)c1cccc(F)c1	-37.5
COc1cccc(C(C(=O)NCC2CCCO2)N(CC2CCCO2)C(=O)CN2C(=O)c3ccccc3S2(=O)=O)c1 (centres unmarked)	12.5
O=C1N(Cc2cccc(Cl)c2)C[C@@H]2C[C@@H](c3cccn3-c3nccs3)N3CCC[C@@]123	-19.2
Cc1cc(C)cc(N(C(=O)CCC(=O)Nc2ccccn2)C(C(=O)NC(C)C)c2ccc(O)cc2)c1 (centres unmarked)	1.99
OCC1(Cc2ccccc2C(F)(F)F)CCN(Cc2ccccc2)CC1	3.01
CC(=O)N1CCN(C(=S)NC(=O)c2ccc(S(=O)(=O)N3CCOCC3)cc2)CC1	13.2
CN1CCC(=NNC(=O)c2ccc(N(Cc3ccccc3Cl)S(C)(=O)=O)cc2)CC1	6.54
COc1ccc(CN(C(=O)CN2C(=O)c3ccccc3S2(=O)=O)C(C(=O)NCC2CCCO2)c2ccco2)cc1 (centres unmarked)	-2.31
Cc1cccn2c(=O)c3cc(C(=O)NC(C)C)c(=N)n(Cc4ccncc4)c3nc12	-67.2
O=C(COC(=O)c1nc(Cl)ccc1Cl)Nc1ncc(Cl)cc1Cl	14.4
Cc1c(C)c2ccc(OC(C)C(=O)NC3CCN(Cc4ccccc4)CC3)cc2oc1=O (centres unmarked)	-17.2
COc1ccc(CC2(CO)CCN(Cc3cnn(-c4ccc(F)cc4)c3)CC2)cc1	-79.2
O=C(c1ccncc1)N1CCCC(N2CCN(c3ccc(F)cc3)CC2)C1 (centres unmarked)	-19.9
Cc1ccc2c(c1)N(C(=O)CCC(=O)NCCCN1CCN(C)CC1)CC(C)O2 (centres unmarked)	8.82
COCCCN1C(=O)C(=O)/C(=C(/O)c2ccc(S(=O)(=O)N3CCOCC3)cc2)C1c1ccc(F)cc1 (centres unmarked)	6.04
CC(C)c1ccc(O)c(CN2CCN(c3ccccc3)CC2)c1	10.3
Cc1cc(NC(=O)CCC(=O)N(c2cccnc2)C(C(=O)NC2CCCC2)c2ccccc2F)no1 (centres unmarked)	8.56
O=C(Nc1ccc(Cl)cc1)Nc1ccc2c(c1)OCO2	12.5
CCn1cc(C(=O)NCCCN2CC(C)CC(C)C2)c(=O)c2cc(S(=O)(=O)N(C)C)ccc21 (centres unmarked)	-17.3
Cc1[nH]c2ccc(Br)cc2c(=S)c1C/C=C/Cl	5.3
CN1CCCC(C(=O)c2ccc(Cl)cc2)C1 (centres unmarked)	-2.93
Cc1ccc(/C=C(\NC(=O)c2ccc(C)cc2)C(=O)NCCCn2ccnc2)cc1	-87

SMILES	hERG current change (%, negative = inhibition) at 1uM [%]
CC(=O)Cc1ccccc1OCC(=O)O	18.9
O=C(/C=C/c1ccccc1O)c1ccc(Cl)cc1	9.95
Clc1cccc(Cl)c1CN1CCN(c2ccccc2)CC1	15.9
COc1ccc(-c2cc(C3CCN(Cc4cccc(C(F)(F)F)c4)CC3)[nH]n2)cc1	-13
COc1ccc(C(=O)NCCc2ccccc2F)cc1OC1CCN(C(C)=O)CC1	12.5
N#Cc1ccc(OCc2cccc(S(=O)(=O)N3CCOCC3)c2)cc1	-57.3
COc1ccccc1/C(C)=N/NC(=S)NCc1ccccc1	0.32
CCOC(=O)c1c(NC(=O)c2ccccc2C(=O)O)sc2c1CCCC2	16.3
Cc1cccc(CS(=O)(=O)Cc2ccc(C(=O)N3CCC4(CC3)OCCO4)o2)c1	10
Cc1ccc(OCC(O)Cn2c3ccccc3c3ccccc32)cc1 (centres unmarked)	16.8
CCN1CCc2c(sc3c2c(NCc2ccco2)nc2nnnn23)C1	-69.3
CCOc1ccccc1N1CCN(C(=O)c2cc(-c3cc(OC)ccc3OC)nc3ccccc23)CC1	8.96
O=C(O)C(=O)O.c1ccc(COc2ccc(OCCCCN3CCCCC3)cc2)cc1	-46.8
CN(C)C/C=C(/c1ccc(Br)cc1)c1cccnc1.Cl	-60.8
O=C(OCc1ccc([N+](=O)[O-])cc1)c1cc([N+](=O)[O-])ccc1N1CCOCC1	-67.2
COCc1c(C(=O)NCc2ccccc2CN2CCCC2)oc2ccccc12	-34
COc1ccc(-c2n[nH]c(C)c2-c2ccc(Cl)cc2)c(O)c1	10.2
COc1cccc(Nc2nnc(Cc3cccnc3)c3ccccc23)c1	-83.2
O=c1[nH]c(=O)n(CCC2=CCCCC2)c(O)c1C=NCc1cccnc1	9.06
O=C(NC(c1ccccc1)c1ccccn1)c1cccc([N+](=O)[O-])c1 (centres unmarked)	12.3
CCOC(=O)c1ccc2c(c1)n(Cc1ccccc1)c(C)[n+]2CC.[O-][Cl+3]([O-])([O-])[O-]	1.03
COCCCn1c(SCC(=O)Nc2cccc(C)n2)nnc1-c1ccco1	-20.6
CN1CCN(Cc2c(O)ccc3occ(C(=O)c4ccccc4)c23)CC1	-14.3
COc1ccc(CC2(CO)CCN(Cc3ccc(OC(F)(F)F)cc3)CC2)cc1	-57.5
CCOc1ccc(NC(=O)CN2CCN(CC(=O)Nc3ccccc3OC)CC2)cc1	-30.9
CCOC(=O)C1CCCN(c2nc(C)nc3c2oc2ccccc23)C1.Cl (centres unmarked)	8.69
Cc1cc(=O)oc2c3c(cc(OCC(=O)NCc4ccco4)c12)OC(C)(C)CC3	-1.54

SMILES	hERG current change (%, negative = inhibition) at 1uM [%]
O=C(C[n+]1cccc(C(=O)Nc2ccccc2)c1)c1ccc([N+](=O)[O-])cc1.[Br-]	-61
O=C(NC1CCN(Cc2ccccc2)CC1)C1CCCN(c2nnc(-n3cccc3)s2)C1 (centres unmarked)	-65.2
CCC(C)n1c(=N)c(C#N)cc2c(=O)n3cc(C)ccc3nc21 (centres unmarked)	-22
CSc1nn(-c2ccc(C(=O)OC(C(=O)NC(N)=O)C(C)C)cc2)c(=S)s1 (centres unmarked)	9.82
Cc1cc2c(cc1C)[n+](C)cn2CC(O)COCC1CC=CCC1.[I-] (centres unmarked)	11
Cc1ccccc1Nc1nc(N)nc(CSc2nc3ccccc3c(=O)n2C)n1	9.44
O=C1CC2(CCN(C(=O)COc3ccc(F)cc3)CC2)Oc2ccccc21	-17
COc1ccc(CN2CCN(C(C)C)C(CCO)C2)cc1Cn1cccn1 (centres unmarked)	12
O=C(CN(Cc1ccc(Br)cc1)S(=O)(=O)c1ccccc1)NCC1CCCO1 (centres unmarked)	11.8
O=c1[nH]c(CN2CCN(S(=O)(=O)/C=C/c3ccccc3)CC2)nc2cc(Cl)ccc12	-21.4
CCCc1[nH]n(-c2ccc([N+](=O)[O-])cc2)c(=O)c1C=NCCCn1ccnc1	-50.1
Cl.OC(COc1ccccc1F)CN1CCC(Cc2ccccc2)CC1 (centres unmarked)	-55.7
O=C(c1ccc2c(=O)n(Cc3ccc(Cl)cc3)c(=S)[nH]c2c1)N1CCCC1	17
COC(=O)c1c(NC(=O)CN2C(=O)C(=O)N(CC(C)C)C2=O)sc(C)c1C	9.77
Cc1c(O)ccc(C(=O)CN2CCN(c3ccccc3)CC2)c1O	13.2
COc1ccc(OC)c(CN2CCC(N3CCC(C(=O)NC4CC4)CC3)CC2)c1	4.7
CCN(CC)CCNC(C(=O)Nc1cccc(C(C)=O)c1)c1ccccc1.O=C(O)C(=O)O (centres unmarked)	-51.4
CCOC(=O)c1c(CSC(=N)N)n(-c2ccccc2)c2cc(Br)c(OC(C)=O)cc12	-57.4
CC1(C)CC(NC(=O)c2ccc(-c3ccc([N+](=O)[O-])cc3)o2)CC(C)(C)N1	-3.5
FC(F)(F)c1ccncc1-c1nnc(C2CCCCC2)o1	15.5
S=c1[nH]nc(-c2ccc(Cl)cc2)n1-c1ccc(Cl)cc1	9.56
O=C(O)CCn1cc(/C=C/C(=O)c2ccc(Cl)cc2)c(-c2cccc(Br)c2)n1	14.7
CC(NC(=O)COC(=O)/C=C/c1ccco1)c1ccccc1 (centres unmarked)	8.61
O=C(CN1CCN(C(=O)c2cccc(-n3cnnn3)c2)CC1)Nc1ccccc1Cl	-92.9
O=C1CC2(CCN(C(=O)c3ccc(Cl)cc3)CC2)Oc2ccccc21	-63.7
Cn1c(SCC(=O)NCCc2ccccc2)ncc(C(=O)Nc2ccc(F)cc2)c1=O	12.5
